Shown are actives, neighbours in structure and some others; about 3.2% of the full set was active somewhere.
ClpP mod: qHTS Assay for Activators of ClpP; purified B. subtilis ClpP, FRET peptide cleavage, 20 min; AID 651965, 2013; 1.9% of 340,000 active; Potency, µM (titrated, usually from 57.5 µM); ATP-dependent Clp protease proteolytic subunit (Bacillus subtilis (strain 168)), P80244; active = well fitted falling curve with a large enough effect; inconclusive = small, poorly fitted or top-dose-only effect; inactive = no such curve, though single readings can be large or run the other way; also: the source files actives as falling curves though it sought activators and does not explain the sign; nearly all actives have a fitted effect of over 65% in size
Target sequence (P80244 whole entry, looked up): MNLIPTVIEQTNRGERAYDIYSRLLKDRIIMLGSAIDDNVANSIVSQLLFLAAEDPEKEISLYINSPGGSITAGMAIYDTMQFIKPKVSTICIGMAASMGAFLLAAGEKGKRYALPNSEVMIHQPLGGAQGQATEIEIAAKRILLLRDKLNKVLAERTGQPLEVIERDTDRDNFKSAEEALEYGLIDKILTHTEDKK
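Purified B. subtilis ClpP, 10 microg/mL final in Tris/HCl pH8 with KCl, BSA, glycerol and Tween-20, cleaved an Abz/nitrotyrosine-quenched decapeptide. Fluorescence (ex 320, em 430) was read at 0 and 20 min at room temperature. Delta was normalized to 5.8 microM ADEP and DMSO/no-enzyme controls.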
GLP1R ag: GLP-1 receptor (human) agonism. P43220. HEK293 GLP-1R CRE-luciferase, luminescence, 4-6 h; cells express a hypersensitive GLP-1R form. Potency, µM (highest dose often 45.6 µM), usual class: activators. 0.007% of 380,000 active
Target sequence (P43220 whole entry, looked up): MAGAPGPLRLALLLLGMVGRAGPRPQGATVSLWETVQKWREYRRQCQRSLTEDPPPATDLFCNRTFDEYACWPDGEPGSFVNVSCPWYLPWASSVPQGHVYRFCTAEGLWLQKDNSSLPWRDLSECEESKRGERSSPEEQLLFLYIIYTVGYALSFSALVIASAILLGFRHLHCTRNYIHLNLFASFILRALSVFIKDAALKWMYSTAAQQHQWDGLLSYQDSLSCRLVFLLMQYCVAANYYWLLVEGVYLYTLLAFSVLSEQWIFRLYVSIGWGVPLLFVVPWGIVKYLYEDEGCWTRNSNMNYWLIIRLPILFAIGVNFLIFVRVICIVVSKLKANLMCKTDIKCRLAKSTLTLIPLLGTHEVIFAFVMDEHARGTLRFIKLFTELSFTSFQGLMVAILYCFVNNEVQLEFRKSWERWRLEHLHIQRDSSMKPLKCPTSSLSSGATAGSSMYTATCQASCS
GLP1R cytotox: cytotoxic in the GLP-1 receptor inverse agonist counter-screen. HEK293 cAMP-luciferase reporter cells, luminescence, 24 h. Potency, µM (top dose mostly 38.3 µM), hits mostly inhibitors. 0.13% of 410,000 active. AID 624418;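 also: loss of luciferase light is scored as toxicity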
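MLSMR compounds, 24 hr on cells at 37 deg C/5% CO2; luminescence after luciferase reagent (12 min RT). Inhibition counted as the undesired cytotoxic outcome.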
GLP-1R inv ag: GLP-1 receptor (human) inverse agonism; P43220; HEK293 GLP-1R CRE-luciferase, luminescence, 24 h; GLP-1R form is constitutively active; Potency, µM (highest dose often 38.3 µM), usual class: inhibitors; 1.6% of 410,000 active; AID 624417; also: nearly all actives have a fitted effect of over 55% in size
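Luminescence readout: a drop in cAMP-driven luciferase signal flags inverse agonism at a constitutively active GLP-1R stably expressed in HEK293. Compound exposure lasted 24 hr at 37 deg C, 5% CO2.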
Each line names hits and unclear results; the compound was inactive in the other large screens. Unless noted, calls follow the shape of the dose curve; as a rule, active = well fitted curve in the direction sought with a large enough effect; inconclusive = small, poorly fitted or top-dose-only effect, or another doubt; inactive = no such curve, though single readings can be large; an effect the other way counts as inactive or inconclusive.

COc1ccc(C(=O)N(Cc2ccc(N(C)C)cc2)Cc2ccco2)cc1Cl	GLP-1R inv ag inconclusive (no result: GLP1R ag)
COc1ccc2oc(=O)cc(CN3CCN(C(=O)c4ccccc4Br)CC3)c2c1	GLP1R cytotox inconclusive (no result: GLP1R ag)
Cc1ccc2sc(N(CCCN(C)C)C(=O)c3ccc(S(=O)(=O)N4CCCCCC4)cc3)nc2c1C	GLP1R cytotox inconclusive, GLP-1R inv ag inconclusive (no result: ClpP mod)
COc1cccc(/C=C/C(=O)OCC(=O)Nc2ccc(Cl)c(S(=O)(=O)N(C)C)c2)c1	GLP-1R inv ag inconclusive (no result: ClpP mod)
COc1cc2c(cc1OC)-c1cc(Nc3ccccc3)nc(=O)n1CC2	none
O=C(c1noc2c1CCCCC2)N1CCN(c2ccc(Cl)cc2)CC1	none (no result: GLP1R ag)
Cc1cccc(C2(c3cccc(C)c3)CC2C(=O)Nc2ccc([N+](=O)[O-])cc2O)c1 (centres undefined)	GLP1R cytotox inconclusive, GLP-1R inv ag 2.5µM
Cc1ccc2nc(N(CCCN(C)C)C(=O)c3ccc4c(c3)CCCC4)sc2c1	GLP1R cytotox inconclusive
Cc1cc(NC(=O)CS(=O)(=O)c2cn(Cc3cccc(Cl)c3)c3ccccc23)no1	GLP-1R inv ag inconclusive
CCCCCn1c(NCc2ccccc2OC)nc2ccccc21	GLP1R cytotox inconclusive, GLP-1R inv ag inconclusive (no result: GLP1R ag)
Oc1ccc(Cl)cc1C=Nc1ccc2c3c(cccc13)CC2	none
CC1(C)Cc2cccc(OCC(=O)N3CCN(c4cccc(C(F)(F)F)c4)CC3)c2O1	GLP-1R inv ag 10µM
O=S(=O)(c1cccc2ccccc12)N1CCN(c2ccc(Cl)c(Cl)c2)CC1	none
COc1cc2[nH]c(=O)n(CCC(=O)NC3CCCC3)c(=O)c2cc1OC	ClpP mod 28.2µM
CN(CC(=O)N1CCOCC1)S(=O)(=O)c1cc(Cl)ccc1Cl	none (no result: ClpP mod)
CCc1cccc(C)c1NC(=O)Nc1csc2c1CCCC2	none (no result: GLP1R ag)
Cc1cc(C2C(C#N)=C(N)Oc3n[nH]c(C)c32)c(C)s1 (centres undefined)	ClpP mod 18µM
Cc1ccc(C)c(-n2c(-c3ccc4c(c3)OCO4)n[nH]c2=S)c1	ClpP mod 28µM, GLP-1R inv ag inconclusive
COC(=O)c1ccc2c(c1)C(C)(C)C(/C=C/c1ccccc1O)=[N+]2C	GLP1R cytotox 10µM, GLP-1R inv ag inconclusive
OC(CN1CCCCC1)c1cc(-c2ccccc2)on1 (centres undefined)	none (no result: ClpP mod, GLP1R cytotox, GLP-1R inv ag)
Cc1c(Cl)cccc1NC(c1ccc(F)cc1)c1nnc(-c2ccccc2)o1 (centres undefined)	GLP-1R inv ag 8.9µM (no result: GLP1R ag)
COCCNC(=O)C1CCC(CNS(=O)(=O)c2ccc3c(c2)CC(C)N3C(C)=O)CC1 (centres undefined)	none (no result: GLP1R ag)
COCCNC(=O)CSc1ccccc1C(=O)NCC1CCCCC1	none (no result: ClpP mod)
CC(C)c1cccc(C(C)C)c1OC(=O)[C@H]1OC(c2ccc(Br)cc2)=C[C@@H]1c1ccc(Br)cc1	GLP-1R inv ag 13µM
Cc1ccc(C(=O)Nc2ccccc2C(=O)O)cc1S(=O)(=O)N1CCCCCC1	none (no result: GLP1R ag)
O=C(c1cccs1)N1CCN(C(=O)c2cn(-c3ccccc3)nc2-c2ccccc2)CC1	GLP-1R inv ag 10µM
CC(Oc1cccc([N+](=O)[O-])c1)C(=O)NCCC1=CCCCC1 (centres undefined)	none
N#Cc1c(-c2ccc(Cl)cc2)ccn2nc(CCC(=O)O)nc12	ClpP mod 25µM
COc1ccc(CNC(=O)CN2C(=O)CCn3nc(-c4cn(C)c5ccccc45)cc32)cc1	none (no result: GLP1R ag)
COc1ccccc1N1CCN(C(=O)CSc2nc3ccccc3nc2N2CCC(C)CC2)CC1	GLP-1R inv ag 5µM (no result: ClpP mod)
C=CCc1c(C)nc2c(OC)cccc2c1Cl	GLP1R ag inconclusive, GLP-1R inv ag inconclusive
Cc1ccc(-c2nc3ncccc3o2)cc1NC(=O)COc1ccccc1	ClpP mod 32µM
CC1(C)Cc2nc3oc4c(=O)n(CC(=O)Nc5ccccc5)cnc4c3cc2CO1	none (no result: ClpP mod)
CCOc1cc2[nH]c(=O)n(CCCCC(=O)N3CCN(c4cccc(Cl)c4)CC3)c(=O)c2cc1OCC	none (no result: GLP1R ag)
CC1CCCN(C(=O)Cc2cn(Cc3cccc(Cl)c3)c3ccccc23)C1 (centres undefined)	GLP-1R inv ag inconclusive
O=C1OC2C(O)C(O)OC2C1O (centres undefined)	none (no result: ClpP mod, GLP1R cytotox, GLP-1R inv ag)
Cc1cccc(C(=O)N2CCC(=O)N([C@H](COCc3cccc(C(F)(F)F)c3)Cc3ccccc3)CC2)c1	GLP1R cytotox inconclusive, GLP-1R inv ag 11µM
O=C(N/N=C/c1ccc(-c2ccccc2)o1)c1ccccc1O	GLP1R cytotox inconclusive, GLP-1R inv ag 10µM (no result: ClpP mod)
COCCNc1oc(-c2ccc(COc3ccc(OC)cc3)o2)nc1C#N	ClpP mod inconclusive (no result: GLP1R ag)
CNC(=O)c1cc2c(s1)-c1ccccc1CC2	none
Cc1cccc(C2=NN(c3ccc(Br)cc3)[C@@H](C(=O)N3CCOC3=O)[C@@H]2c2ccc(F)cc2)c1	GLP-1R inv ag 8.9µM
Cc1ccc(S(=O)(=O)N2CCCCC2)cc1C(=O)N(CCc1ccccc1)Cc1ccccc1	GLP-1R inv ag 4.5µM
Cc1nc(Nc2ccc(Cl)cc2Cl)sc1C(=O)Nc1ccccc1	GLP-1R inv ag 10µM (no result: ClpP mod)
CCOC(=O)c1cccc(NC(=O)N2CCC(CN3CCCCCC3)CC2)c1	none (no result: GLP1R ag)
CCOc1ccc(CCNC(=O)c2ccc(CS(=O)(=O)Cc3ccccc3Cl)o2)cc1OCC	none (no result: GLP1R ag)
CCc1nc(N)c(C#N)c(-c2cccnc2)c1C	none
CCOc1ccc(CNC(=O)CCn2c(=O)c3cccn3c3cccnc32)cc1	none (no result: GLP1R ag)
OC(COc1ccc2c(c1)OCO2)CN1CCCCC1 (centres undefined)	none
CCNC(=S)N(CCc1ccccc1C)Cc1cc2cc(OC)c(OC)cc2[nH]c1=O	ClpP mod inconclusive
N#Cc1nc(-c2ccc(Cl)cc2)oc1NCc1ccco1	ClpP mod 11.2µM
O=C(Nc1ccc(-c2nc3ncccc3o2)cc1)c1ccco1	ClpP mod 28µM
C=CCN(CC=C)C(=S)NC(=O)c1ccc(C)c(Br)c1	GLP1R cytotox inconclusive, GLP-1R inv ag 3.2µM
COc1ccc(-c2cc(C(F)(F)F)n3nc(C(=O)O)nc3n2)cc1	none
Cc1ccc(C(=O)NCC(=O)OCC(=O)NC(C)C2CC3CCC2C3)cc1 (centres undefined)	ClpP mod 31.6µM
C/C=C1\COC(C(=O)NCc2ccccc2)(C(F)(F)F)C=C1C=C(C)C (centres undefined)	GLP-1R inv ag 10µM
O=C(Nc1ccccc1F)c1ccc2c(Cl)c3c(nc2c1)CCC3	GLP-1R inv ag inconclusive
Cn1c(SCC(=O)c2ccc(F)cc2)nnc1-c1ccccc1Br	GLP-1R inv ag inconclusive
Cc1cccc(NC(=O)CCCN2C(=S)NC(C)(C)CC2C)c1C (centres undefined)	none (no result: ClpP mod)
Clc1ccc(CSC2=NCCCN2)cc1Cl	GLP-1R inv ag 8.9µM
CNc1ccc(Cl)nn1	none

Screening data deposited in PubChem BioAssay by National Center for Advancing Translational Sciences (NCATS).
